Read-out in assay [1]: Thrombomodulin, THBD (gene 7056)
The experiment in a line: BSK_CASM3C_Thrombomodulin: BioMAP Diversity Plus: CASM3C Assay for Thrombomodulin Biomarker Activity (AID 2283051).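 Note: thrombomodulin protein level measured by ELISA 24 h after dosing.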 The settings on record: primary human coronary artery smooth muscle cells; actives raise or lower the signal.

Read-out in assay [2]: Tissue Factor, F3 (gene 2152)
In words: BSK_CASM3C_TissueFactor: BioMAP Diversity Plus: CASM3C Assay for Tissue Factor Biomarker Activity (AID 2283052).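 Note: cell surface tissue factor protein level read by ELISA.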 To be noted: primary human coronary artery smooth muscle cells; actives raise or lower the signal.

Read-out in assay [3]: Interferon-gamma inducible Protein 10 (IP10), CXCL10 (gene 3627)
In words: BSK_hDFCGF_IP10: BioMAP Diversity Plus: hDFCGF Assay for Interferon-gamma inducible Protein 10 (IP10) Biomarker Activity (AID 2283053). The settings on record: primary human foreskin fibroblasts; actives raise or lower the signal. The procedure, abridged: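 Cells: human dermal foreskin fibroblasts. Exposure: 24 h post-dosing. Detection: IP-10 ELISA, with values expressed against DMSO controls and fitted in both directions.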

Read-out in assay [4]: Urokinase-type plasminogen activator receptor (uPAR), PLAUR (gene 5329)
The experiment in a line: BSK_CASM3C_uPAR: BioMAP Diversity Plus: CASM3C Assay for Urokinase-type plasminogen activator receptor (uPAR) Biomarker Activity (AID 2283054).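 Note: cell-surface uPAR protein level quantified by ELISA.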 To be noted: primary human coronary artery smooth muscle cells; actives raise or lower the signal.

Read-out in assay [5]: Vascular cell adhesion molecule 1 (VCAM1), VCAM1 (gene 7412)
The experiment in a line: BSK_CASM3C_VCAM1: BioMAP Diversity Plus: CASM3C Assay for Vascular cell adhesion molecule 1 (VCAM1) Biomarker Activity (AID 2283055).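 Note: VCAM-1 protein level quantified by ELISA on the cells.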 To be noted: primary human coronary artery smooth muscle cells; actives raise or lower the signal.

Read-out in assay [6]: Collagen III, COL3A1 (gene 1281)
The experiment in a line: BSK_hDFCGF_CollagenIII: BioMAP Diversity Plus: hDFCGF Assay for Collagen III Biomarker Activity (AID 2283056). The settings on record: primary human foreskin fibroblasts; actives raise or lower the signal. Put shortly: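 hDFCGF primary human dermal fibroblasts; 24 h chemical exposure; collagen III by ELISA; bidirectional curve fit vs DMSO baseline (gain or loss of signal).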

Read-out in assay [7]: Epidermal growth factor receptor (EGFR), EGFR (gene 1956)
The experiment in a line: BSK_hDFCGF_EGFR: BioMAP Diversity Plus: hDFCGF Assay for Epidermal growth factor receptor (EGFR) Biomarker Activity (AID 2283057). To be noted: primary human foreskin fibroblasts; actives raise or lower the signal. Put shortly:
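Dosing human primary skin fibroblasts, then measuring surface EGFR by ELISA at 24 h, gives the endpoint; gains and losses relative to DMSO were fitted in both directions.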

A short description of assay [8]: BSK_hDFCGF_Proliferation: Cell Proliferation Assessment in the BioMAP Diversity Plus: hDFCGF Assay (AID 2283059).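 Note: curves fitted for both rise and fall of signal versus DMSO baseline.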 The settings on record: primary human foreskin fibroblasts. Put shortly:
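Steps: dose primary human dermal fibroblasts (foreskin); […] fix in 10% TCA; stain with 0.1% SRB; read 560 nm; fit gain or loss of signal against DMSO.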

Read-out in assay [9]: Macrophage colony-stimulating factor (MCSF), CSF1 (gene 1435)
The experiment in a line: BSK_hDFCGF_MCSF: BioMAP Diversity Plus: hDFCGF Assay for Macrophage colony-stimulating factor (MCSF) Biomarker Activity (AID 2283060). The settings on record: primary human foreskin fibroblasts; actives raise or lower the signal. The procedure, abridged: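 ELISA read-out of M-CSF in human dermal foreskin fibroblast cultures, 24 h after chemical dosing; gain or loss of signal fitted bidirectionally relative to DMSO baseline.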

Read-out in assay [10]: Interleukin-8 (IL8), CXCL8 (gene 3576)
In words: BSK_hDFCGF_IL8: BioMAP Diversity Plus: hDFCGF Assay for Interleukin-8 (IL8) Biomarker Activity (AID 2283058). To be noted: primary human foreskin fibroblasts; actives raise or lower the signal. The procedure, abridged:
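ELISA read-out of IL-8 from primary human foreskin fibroblast cultures taken 24 h after dosing; values are bidirectional fits relative to DMSO vehicle.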

This passage reports outcome and AC50 results from PubChem BioAssay (EPA / NIEHS).

As a reminder, the AC50 is the concentration giving half of the maximal activity seen.

Calls of active or inactive are those of the source. Rule for the calls: active = hit-call score of the fitted dose curve at least 0.9, where 1 is the maximum; inactive = score below 0.9.

For `Cc1cc(=O)[nH]c(=S)[nH]1`, the result in [1], in assay [2], in [3], in assay [4], in assay [5] and in [6] was inactive. The outcome in [7], in [8] and in assay [9] was inactive.

As for `CCCCCCCCCCO`, the outcome in [1], in assay [2], in assay [4], in [5], in assay [6] and in assay [7] was inactive. The outcome in assay [10], in assay [8] and in [9] was inactive.

As for `O=C(N[C@@H](Cc1ccccc1)[C@@H](O)C(=O)N1C[C@@H](O)[C@@H](O)C1)c1cc2cc(Cl)ccc2[nH]1`, the result in assay [1], in assay [2], in [3], in [4], in assay [5] and in assay [6] was inactive. For the same compound, the outcome in assay [7], in assay [8] and in [9] was inactive.

Consider `O=C(OCCCCCOC(=O)c1ccccc1)c1ccccc1`, for which the result in assay [1], in [2], in [3], in [4], in assay [5] and in [6] was inactive. For the same compound, the result in assay [7], in [8] and in assay [9] was inactive.

As for `CN1CCCC1=O`, the outcome in assay [1], in [2], in [3], in assay [4], in assay [5] and in assay [6] was inactive. Besides, the result in assay [7], in assay [8] and in assay [9] was inactive.

`Oc1ccc2ccccc2c1N=Nc1ccccc1`: the AC50 in assay [1] is 1.36 µM (active); in assay [8], 5.03 µM (active). Besides, the result in assay [2], in assay [4], in [5], in assay [6], in assay [7] and in assay [10] was inactive. For the same compound, the outcome in assay [9] was inactive.

For the compound `Cc1ccc(C)c(O)c1C`, the outcome in assay [1], in assay [2], in assay [3], in assay [4], in assay [5] and in assay [6] was inactive. Besides, the result in assay [7], in [8] and in [9] was inactive.

Regarding `CCCCC(CC)COC(=O)CC(C(=O)OCC(CC)CCCC)S(=O)(=O)O` (stereo not given), the result in [1], in assay [2], in assay [4] and in assay [5] was inactive. The AC50 in assay [3] is 7.42 µM (active); in [6] it was 8.52 µM (active); in [10] it was 12.9 µM (active); in [8], 10 µM (active); in assay [9] it was 9.34 µM (active).

`CC(C)c1ccc(C(=O)N=C(N)N)cc1S(C)(=O)=O`: the outcome in [1], in [2], in assay [4], in assay [5], in [6] and in assay [7] was inactive. Also, the outcome in assay [10], in assay [8] and in [9] was inactive.

In the case of `CCCCCCCC=O`, the outcome in [1], in assay [2], in [3], in assay [4], in assay [5] and in [6] was inactive. For the same compound, the result in assay [7], in assay [8] and in assay [9] was inactive.

As for `Cc1cccc(Nc2cc(Cl)nc(SCC(=O)O)n2)c1C`, the result in assay [1], in assay [2], in [3], in [4], in assay [5] and in [6] was inactive. Also, the outcome in assay [7], in assay [8] and in assay [9] was inactive.

Take `COC(=O)c1ccc(O)cc1`: the outcome in assay [1], in assay [2], in assay [3], in [4], in assay [5] and in [6] was inactive. Further, the result in assay [7], in [8] and in assay [9] was inactive.

As for `C[C@]12C=CC(=O)C=C1CC[C@@H]1[C@@H]2C(=O)C[C@@]2(C)[C@H]1CC[C@]2(O)C(=O)CO`, the outcome in assay [1], in [2], in assay [5], in assay [6], in assay [7] and in assay [10] was inactive. Besides, the outcome in assay [8] and in assay [9] was inactive. Also, the concentration at half-maximal activity (AC50) in [4] is 0.239 µM (active).

Take `CC(CO)OC(C)CO` (stereo not given) (tested in a mixture with another compound): the outcome in [1], in assay [2], in assay [4], in [5], in assay [6] and in assay [7] was inactive. Besides, the result in assay [10], in [8] and in assay [9] was inactive.

As to `CC=Cc1ccc(O)c(OC)c1`, the result in assay [1], in assay [2], in assay [4], in [5], in assay [6] and in assay [7] was inactive. Moreover, the result in [10] and in assay [9] was inactive. For the same compound, the half-maximal activity concentration (AC50) in [8] was 24.6 µM (active).

Regarding `COCCOC[C@H](CC1(C(=O)NC2CCC(C(=O)O)CC2)CCCC1)C(=O)Oc1ccc2c(c1)CCC2` (stereo not given in full), the outcome in assay [1], in assay [2], in assay [4], in assay [5], in [6] and in assay [7] was inactive. Also, the outcome in assay [10], in assay [8] and in assay [9] was inactive.

Take `CCCCCCCCCCCCCCCCCC(=O)O`: the outcome in [1], in assay [2], in assay [3], in [4], in assay [5] and in assay [6] was inactive. For the same compound, the result in assay [7], in [8] and in assay [9] was inactive.

As for `Cc1ccc(C)c(C)c1`, the outcome in assay [1], in assay [2], in assay [4], in assay [5], in assay [6] and in assay [7] was inactive. Besides, the result in assay [10], in assay [8] and in assay [9] was inactive.

`CC(=O)Oc1ccccc1C(=O)O`: the outcome in [1], in [2], in assay [4], in assay [5], in assay [6] and in assay [7] was inactive. The outcome in assay [8] and in [9] was inactive.

As for `CCOc1ccc2c(c1)C(C)=CC(C)(C)N2`, the outcome in assay [1], in assay [2], in [4], in assay [5] and in assay [7] was inactive. In addition, the half-maximal activity concentration (AC50) in assay [6] was 15.1 µM (active); in assay [8], 24.3 µM (active); in [9] it was 6.14 µM (active).

As to `COc1ccc2c(c1)c(CC(=O)O)c(C)n2C(=O)c1ccc(Cl)cc1`, the outcome in assay [1], in [2], in [4], in assay [5], in assay [7] and in [9] was inactive. Further, the values for the AC50 in assay [6] and in [8] were 20 µM (active) and 13.1 µM (active), respectively.

Regarding `C1CCC(SSC2CCCCC2)CC1`, the AC50 in [1] is 14.8 µM (active); in assay [5] it was 28.8 µM (active); in [6], 11.7 µM (active); in assay [8], 15.9 µM (active); in assay [9], 20 µM (active). For the same compound, the result in assay [2], in assay [4], in assay [7] and in [10] was inactive.
